SMILES strings stand for the structures. Activity calls are given as the source filed them. How the source made its calls: active means hit-call score of the fitted dose curve at least 0.9, where 1 is the maximum; inactive means score below 0.9.

The experiment is described as follows: ATG_EGR_CIS: Attagene CIS-FACTORIAL HepG2 Assay for human Early Growth Response 1 (EGR1) (AID 2282938). To be noted: HepG2 Attagene CIS-FACTORIAL EGR reporter mRNA; actives raise or lower the signal. How it is done: ATG_CIS is a cell-based, multiplexed-readout assay that uses HepG2, a human liver cell line, with measurements taken at 24 hours after chemical dosing in a 24-well plate.ATG_EGR_CIS is one of 52 assay component(s) measured or calculated from the ATG_CIS assay. It is designed to make measurements of mRNA induction, a form of inducible reporter, as detected with fluorescence intensity signals by Reverse transcription polymerase chain reaction (RT-PCR) and Capillary electrophoresis technology.Data from the assay component ATG_EGR_CIS was analyzed into 1 assay endpoint. This assay endpoint, ATG_EGR_CIS, was analyzed with bidirectional fitting relative to DMSO as the negative control and baseline of activity. Using a type of inducible reporter, measures of mRNA for gain or loss-of-signal activity can be used to understand the reporter gene at the transcription factor-level as they relate to the gene EGR1. Furthermore, this assay endpoint can be referred to as a primary readout, because this assay has produced multiple assay endpoints where this one serves a reporter gene function. To generalize the intended target to other relatable targets, this assay endpoint is annotated to the dna binding intended target family, where the subfamily is zinc finger.
Human liver HepG2 cells are transiently transfected with multiple reporter transcription units (MRTUs) in 6-well plates using FuGene 6 reagent (Roche; 3 ml FuGene/1 mg DNA). The MRTU constructs are regulated by a cis-regulating element (promoter). […] A major difference between the CIS and TRANS system is that in CIS activities of endogenous TFs are measured, whereas the TRANS assay evaluates changes in activities of exogenous, chimeric NR-Gal4 proteins. […] At the end of 24 hour incubation, total RNA was isolated using TriZol reagent (Invitrogen). The isolated RNA is then reverse-transcribed using oligo(dT) primer and Mo-MLV reverse transcriptase (Invitrogen) with DNAse I (Ambion) treatment for 30 min. The one-tenth of the produced cDNA was amplified by PCR using Taq DNA polymerase (Invitrogen) and two reporter sequence-specific primers. The PCR products were fluorescently labeled by primer extension with 6-arboxyfluorescein (6-FAM) 5'-labeled reporter sequence-specific primer (2 min at 95 C, 20 s at 68 C and 10 min at 72 C) and these products were digested with 5U of HpaI (New England Biolabs) for 2h at 37 C. The fragments were purified using Qiaquick PCR columns (Qiagen), analyzed on an ABI 3130xL genetic analyzer (Applied Biosystems) with peak positions identified by using a set of X-rhodamine (ROX)-labeled MapMarker1000 molecular weight standards (BioVentures). The raw capillary electrophoresis data was processed using Attagraph software (Attagene).
Regarding `Cc1ccc(N(SC(F)(Cl)Cl)S(=O)(=O)N(C)C)cc1`, the concentration at half-maximal activity (AC50) was 11.1 µM (active).
Turning to `CC1(C)C(=O)NC(=O)NC1=O`, the compound was called inactive.
Still for that read-out and setting: to `O=C(O)C(Br)Br` belongs “inactive”.
The same measure, in the same setting: then `Nc1ccc(-c2ccc(N)c(N)c2)cc1N`, with “inactive”.
With `CCC(C)c1cc([N+](=O)[O-])cc([N+](=O)[O-])c1OC(=O)C=C(C)C` (stereo not given), the AC50 is 27.7 µM (active).
For `CC(C)(c1cc(Cl)c(O)c(Cl)c1)c1cc(Cl)c(O)c(Cl)c1`, the AC50 is 52.8 µM (active).
`CCOC(=O)N(C)N=O`: the outcome was inactive.
Take `ClCCCCCCCl`: the compound was called inactive.
Regarding `CC(C)(C)C(=O)CCl`, the compound was called inactive.
Regarding `[CH3][Sn]([Cl])([Cl])[Cl]`, the outcome was inactive.
Same read-out and setting: to `CC1(C)[C@H](C(=O)O[C@H](C#N)c2cccc(Oc3ccccc3)c2)[C@@H]1C=C(Br)Br` belongs “inactive”; to `CC(C)CCCCCCCOC(=O)c1ccccc1C(=O)OCCCCCCCC(C)C`, “inactive”.
`O=CNC(N1CCN(C(NC=O)C(Cl)(Cl)Cl)CC1)C(Cl)(Cl)Cl` (stereo not given): the compound was called inactive.
Still for that read-out and setting: then `O=c1[nH]c(Cl)c(Cl)cc1Cl`, with “inactive”; and `O=[N+]([O-])O`, with “inactive”.
Still for that read-out and setting: then `COC(=O)c1ccccc1S(=O)(=O)NC(=O)Nc1nc(C)cc(C)n1`, with “inactive”.
Same read-out and setting: to `SCc1ccco1` belongs “inactive”; to `CCCCOP(=O)(O)OCCCC`, “inactive”.
Turning to `[CH3][Sn]([CH3])([Cl])[Cl]`, the compound was called inactive.
With `O=P1(NCCCl)OCCCN1CCCl` (stereo not given), the compound was classed as inactive.
`CCOP(=O)(OCC)OCC`: the call was inactive.
For the compound `CC(C)(C)C(O)C(Oc1ccc(-c2ccccc2)cc1)n1cncn1` (stereo not given), the compound was classed as inactive.
On the same count and under the same terms, then `O=C1Nc2ccc(Cl)cc2C(c2ccccc2)=NC1O` (stereo not given), with “inactive”.
For `CC=Cc1ccc2c(c1)OCO2`, the result was inactive.
On the same count and under the same terms, then `CC(O)CN(CC(C)O)CC(C)O` (stereo not given), with “inactive”.
Consider `CCc1cccc(C)c1N(C(=O)CCl)[C@@H](C)COC`, for which the AC50 was 57.9 µM (active).
As for `CC1OC(C)OC(C)O1` (stereo not given), the compound was classed as inactive.
The same measure, in the same setting: to `CC(C)c1ccc(O)cc1` belongs “inactive”; to `CCCCCCCCCCCC#N`, “inactive”.
On to `Clc1ccc(-c2ccccc2)cc1`, for which the outcome was inactive.
For the compound `N#Cc1cccc(C#N)c1`, the call was inactive.
Turning to `C=C(Cl)Cl`, the call was inactive.
Still for that read-out and setting: then `c1ccc(P(c2ccccc2)c2ccccc2)cc1`, with “inactive”; and `C[N+](=O)[O-]`, with “inactive”; and `CCOP(O)OCC`, with “inactive”.
The same measure, in the same setting: then `CSc1nc(N=[N+]=[N-])nc(NC(C)C)n1`, with “inactive”.
The same measure, in the same setting: to `N#CCNCC#N` belongs “inactive”; to `O=[N+]([O-])c1ccc(Cl)cc1`, “inactive”; to `C=CC(=O)OCC(CC)CCCC` (stereo not given), “inactive”.
For the compound `CN(C)C(=O)C(c1ccccc1)c1ccccc1`, the compound was called inactive.

The values above are taken from PubChem BioAssay (EPA / NIEHS).
